# Measurements as given in PubChem BioAssay AID651644 (National Center for Advancing Translational Sciences (NCATS), 2012).
# Hit rate of the full screen: of about 360,000 compounds, about 750 (0.21%) were called active. Another 2% or so got no clear call; they are omitted. The entries come from a sample that favours actives as a whole. A number with no mark means an inactive call. Calls come from the whole dose curve; as a rule, active = well fitted falling curve with a large enough effect; inconclusive = small, poorly fitted or top-dose-only effect; inactive = no such curve, though single readings can be large or run the other way.
# Assay: qHTS Assay for Inhibitors of the HIV-1 protein Vpr; note: nearly all actives have a fitted effect of over 50% in size
# Conditions: S. pombe RE007 Vpr strain, BacTiter-Glo ATP luminescence, 24 h; series mostly up to 92.2 µM; activity change, negative = less growth: at the top concentration
# From the text: Human immunodeficiency virus type 1 (HIV-1), the causative agent of AIDS, contains a protein called viral protein R (Vpr) that plays an important role in the viral life cycle and the pathogenesis of HIV-1.
# These Vpr specific activities include cytoplasmic-nuclear shuttling, induction of cell cycle G2 arrest and cell killing. The cytoplasmic-nuclear shuttling is believed to participate in nuclear transport of the proviral integration complex (PIC). The cell cycle G2 arrest induced by Vpr is thought to suppress human immune functions by preventing T cell clonal expansion and to provide an optimized cellular environment for maximal levels of viral replication. In addition, Vpr induces apoptosis, which may contribute to the depletion of CD4 T cells in HIV-infected patients. Since the Vpr-specific activities have been linked to such clinical manifestation of AIDS as activation of viral replication, suppression of host immune responses and depletion of CD4+ T-lymphocytes, identification of new molecular probes that can inhibit the Vpr activities could potentially provide a new approach to reduce Vpr-mediated detrimental effects in HIV-infected patients, and thus prolong patient's lives. Currently, there are no anti-Vpr drugs.
# A fission yeast (Schizosaccharomyces pombe) model system for the Vpr studies has been developed which measures HIV-1 Vpr-induced cell death. This assay will be used for to screen the NIH Molecular Libraries Small Molecule Repository (MLSMR) identify small molecule HIV-1 Vpr inhibitors.
# NIH Chemical Genomics Center [NCGC]
# NIH Molecular Libraries Probe Centers Network [MLPCN]
# Assay Submitter (PI): Richard Zhao, University of Maryland
# The fission yeast RE007 strain was used, which carries a single integrated copy of HIV-1 vpr gene in the yeast chromosome. The starting culture was frozen stock 100ul of yeast RE007 in 150ml of *PMG+AL medium, Incubation in 30 degree plus 99% humidity for 18 hours. Next day dispensed 2.5ul of PMG+AL medium in each well to 1536 well white solid plate, then 23nL compound were delivered to each well using a pin tool. Check OD for overnight culture and add cell density at 0.01 for each well, incubation in 30 degree plus 99% humidity for 24 hours. After add 5 ul of *BacTiter/Glo detect reagent to each well at room temperature for 5 minutes then to red out results with Viewlux CCD camera.
# % is set by controls: 0 for no effect and ±100 for the full control effect.
Compound,"activity change, negative = less growth",Potency
CCc1ccc2oc(-c3ccc(N)cc3)nc2c1,–,11.2 µM (active)
CN(C)c1cccc(NC(=O)c2ccc(-c3ccc(F)c(F)c3)c3ccoc23)c1,5.61% [at 18.4 µM],–
CC(C)CN(C(=O)CN1CCN(S(=O)(=O)c2ccccc2)CC1)c1c(N)n(CC(C)C)c(=O)[nH]c1=O,-0.551%,–
O=C(CP(=O)(c1ccccc1)c1ccccc1)N1CCOCC1,-11.2%,–
COc1cc(/C=N\NC(=O)c2nonc2N)c(OC)cc1Br,3.53%,–
COc1ccc(C(=O)CN2C(=O)NC3(CCc4ccccc43)C2=O)c(OC)c1 (stereo unspecified),-0.673%,–
O=C(NCc1nnnn1-c1ccc(Cl)cc1)c1ccc([N+](=O)[O-])o1,5.28%,–
Cc1ccc(OCCCCc2c(C)n[nH]c2C)cc1,1.1%,–
COc1ccc(CCN2C(=O)CC(N3CCC(C(N)=O)CC3)C2=O)cc1OC (stereo unspecified),-26.9%,–
O=C(c1ccc(Cl)c(S(=O)(=O)N2CCCCCC2)c1)N1CCN(c2ccc(O)cc2)CC1,1.01%,–
Fc1ccccc1N=C1Nc2cccc3cccc1c23,–,25.1 µM (active)
CCc1cccc(C)c1NS(=O)(=O)c1cc(Br)cnc1N,4.12%,–
O=C(CNCc1cccs1)Nc1cc(S(=O)(=O)N2CCCC2)ccc1Cl,12.6%,–
Cc1[nH]c(C)c(S(=O)(=O)N2CCC(C)CC2)c1C(=O)N1CCCC1,16%,–
CC1(C)CC[C@]2(C(=O)O)CC[C@]3(C)C(=CCC4[C@@]5(C)CC[C@H](O)C(C)(C)C5[C@H](O)C[C@]43C)[C@@H]2C1 (stereo partly specified),65.6%,–
CC(C)CC1(C(=O)NCc2ccccn2)C=CCN1C(=O)c1ccccc1 (stereo unspecified),-16.5%,–
Cn1cnnc1SCC(=O)NNC(=O)COc1ccc(Br)cc1,7.44%,–
Cc1nn(CCCC(=O)NCc2ccccc2Cl)c(=O)c2nccn12,-1.04%,–
Cc1cc(C)cc(NC(=O)Cn2cnc3c(nnn3Cc3ccc(F)cc3)c2=O)c1,18.1%,–
Cc1nn(CC(=O)N2CCCCC2)c(=O)c2nn(-c3ccccc3)c(C)c12,-10.5%,–
COc1ccc(C(C)NC(=O)C2CCCC2)cc1 (stereo unspecified),16.1%,–
NNc1cccc(C=Cc2ccccc2)cc1=O,–,28.2 µM (active)
Cn1c(=O)cc(OCCCC(=O)N2CCN(c3ccccn3)CC2)c2ccccc21,8.93%,–
COc1cc(/C=N/O)cc(Br)c1OCc1cccc(Cl)c1,–,10 µM (active)
CC1=C(C(=O)Nc2ccccc2)S(=O)(=O)CCO1,14.7%,–
O=C(Nc1cccc2ccccc12)c1onc2c1CCCC2,–,14.1 µM (active)

Compound,"activity change, negative = less growth",Potency
COc1cccc(NCCC(=O)c2cccc([N+](=O)[O-])c2)c1,-24.8%,–
CCOC(=O)C1=C(CC)Nc2ccccc2N=C1N,-6.54%,–
COc1cccc(C(C(=O)NC2CCCC2)N(C(=O)c2ccco2)c2cccc(C(C)=O)c2)c1OC (stereo unspecified),-5.9%,–
O=C(COC(=O)CCCNC(=O)c1ccc(Cl)cc1)Nc1cc(Cl)ccc1Cl,0.174%,–
O=C(Nc1ccc(F)cc1)Nc1nnc([C@H]2C[C@H](O)[C@@H](CO)O2)s1,3.26%,–
CCOC(=O)C1=C(c2ccc(OC)cc2)C(=O)c2ccccc2C1=O,–,20 µM (active)
CCOC(=O)c1c(Cc2ccc(Cl)cc2)c[nH]c1C,-1.99%,–
O=c1c2ccccc2ncn1CCc1ccncc1,-15.9%,–
COC1=CC(=O)OC(c2ccc(OC)cc2)C1 (stereo unspecified),3.06%,–
CCn1ncc(C2=NOC(C(=O)N3CCN(c4ccccc4)CC3)C2)c1C (stereo unspecified),-2.91%,–
CCc1noc(C)c1C(=O)OCC(=O)c1ccc(NC(=O)CC(C)C)cc1,-10.5%,–
Cc1ccc(NC(=O)C2CCC(C(C)(C)C)CC2)cc1S(=O)(=O)N1CCOCC1 (stereo unspecified),-5.98%,–
CC(C)(C)C(=O)Nc1ccc(C(=O)N/N=C/c2ccccc2OC(=O)c2ccc(Cl)cc2Cl)cc1,-4.71%,–
CN(C)S(=O)(=O)c1ccc2oc(SCC(=O)Nc3ccccc3F)nc2c1,20.8%,–
NC1=C([N+](=O)[O-])C(c2ccccc2)C2=C(CCCC2=O)O1 (stereo unspecified),1.87%,–
Cc1cccc(C(=O)OCC(=O)NCC(C)C)c1O,4.4%,–
O=C(O)c1ccc(N=NN2CCOCC2)cc1,3.61%,–
COc1ccc(C(CNC(=O)c2cc(S(=O)(=O)Nc3cccc(C)c3)ccc2C)N2CCCC2)cc1 (stereo unspecified),-11%,–
Cc1cc(C)cc(NC(=O)c2cccc(NC(=O)C3C4CC5OC(=O)C3C5C4)c2)c1 (stereo unspecified),13.4%,–
O=C(CC1C(=O)NCCN1Cc1ccc(-c2ccccc2)cc1)NCc1ccncc1 (stereo unspecified),-9.23%,–
CC1CCCN(CCCNC(=O)CN2C(=O)COc3ccc(S(=O)(=O)N4CCOCC4)cc32)C1 (stereo unspecified),-1.37%,–
COc1ccc(C(=O)Nc2ccccc2C(=O)N/N=C/c2ccc(O)c(OC)c2)cc1,–,7.94 µM (active)
CCCn1cc(SCC(N)=O)c2ccccc21,-1.74%,–
O=C(CCn1nnnc1CN1CCOCC1)N1CCC(c2ccccc2Cl)C1 (stereo unspecified),3.11%,–
O=C(O)c1cscn1,8.48%,–
